# Source: PubChem BioAssay (Tox21)
# Records with an inconclusive call do not appear. A call without a number means that no potency is given here. Activity calls are given as the source filed them. Unless noted, the call rests on the fitted dose curve; in most records, active means well fitted curve in the direction sought with a large enough effect in the repeat runs; inconclusive means weak or mixed curves; inactive means no such curve, though single readings can be large; an effect the other way counts as inactive or inconclusive.
# Legend:
# [1] = qHTS assay to identify small molecule agonists of the RXR signaling pathway - cell viability counter screen (AID 1159529);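 further: HEK 293T cells carrying an RXR-alpha UAS beta-lactamase reporter; series mostly up to about 77 µM; nearly all actives have a fitted effect of over 50% in size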
# How it was run: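 HEK 293T RXRa-bla cells, 2% CS-FBS; 5 h settle; cpd 16 h 37 C, 5% CO2; CellTiter-Glo 30 min RT, luminescence. Tetraoctyl ammonium bromide as positive control.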
# [2] = qHTS assay to identify small molecule antagonists of the retinoic acid receptor (RAR) signaling pathway (AID 1159552; further: nearly all actives have a fitted effect of over 50% in size)
# How it was run: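 Cells of the C3RL4 line were seeded, incubated overnight, then dosed with compounds in DMSO followed immediately by retinol (1 uM final). Six hours later luciferase detection reagent went in; signal was measured after 30 min at RT.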
# [3] = qHTS assay to identify small molecule agonists of the retinoic acid receptor (RAR) signaling pathway (AID 1159553)
# How it was run: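 In this cell-based screen, 1,000 C3RL4 cells per well were cultured overnight, dosed with test chemicals in DMSO for 6 hr, and assessed for RARE luciferase luminescence.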
# [4] = qHTS assay to identify small molecule antagonists of the estrogen related receptor (ERR) signaling pathway from Tox21 library - cell viability counter screen (AID 1224834); further: nearly all actives have a fitted effect of over 30% in size; further: potency means the concentration at half of the fitted maximal effect
# How it was run: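 Counter screen run in ERR cells (2,000 cells/well): cells pre-incubated 6 h, then treated with compounds for 17.5 h at 37 C. Fluorescence was read 30 min after CellTiter-Fluor addition.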
# [5] = target: Luciferin 4-monooxygenase (Photinus pyralis) (UniProt P08659); test: qHTS assay to identify small molecule inhibitors of firefly luciferase (AID 1224835); further: series mostly up to about 120 µM; nearly all actives have a fitted effect of over 25% in size
# Luciferin 4-monooxygenase (Photinus pyralis), sequence (P08659 whole entry, looked up): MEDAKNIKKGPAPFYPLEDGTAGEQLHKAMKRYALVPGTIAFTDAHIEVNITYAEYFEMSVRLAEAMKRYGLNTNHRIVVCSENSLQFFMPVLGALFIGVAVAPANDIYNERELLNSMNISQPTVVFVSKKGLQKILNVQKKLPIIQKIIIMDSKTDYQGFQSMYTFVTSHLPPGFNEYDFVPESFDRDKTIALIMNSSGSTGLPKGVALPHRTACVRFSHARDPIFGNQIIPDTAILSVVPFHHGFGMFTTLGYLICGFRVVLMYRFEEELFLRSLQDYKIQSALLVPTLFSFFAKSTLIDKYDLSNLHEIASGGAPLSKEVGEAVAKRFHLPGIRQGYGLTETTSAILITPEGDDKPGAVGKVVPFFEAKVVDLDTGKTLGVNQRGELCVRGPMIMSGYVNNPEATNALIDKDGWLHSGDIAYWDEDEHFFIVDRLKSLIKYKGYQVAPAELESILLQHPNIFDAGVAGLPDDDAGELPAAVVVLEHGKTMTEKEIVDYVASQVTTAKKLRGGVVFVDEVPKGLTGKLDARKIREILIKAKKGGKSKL
# How it was run: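 Biochemical qHTS: compounds run as interplate titrations against purified firefly enzyme, with D-luciferin and ATP each at its KM concentration. Light output recorded by CCD imaging.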
# [6] = qHTS assay to identify small molecule agonists of the constitutive androstane receptor (CAR) signaling pathway - cell viability counter screen (AID 1224836); further: series mostly up to about 92 µM; nearly all actives have a fitted effect of over 45% in size
# How it was run: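 HepG2-CYP2B6-hCAR, 2500 cells/well, 4 h pre-incubation; cpd 15 conc + PK11195 0.75 uM final; 23 h, 37 C/5% CO2; CellTiter-Fluor, fluorescence.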
# [7] = qHTS assay to identify small molecule antagonists of the constitutive androstane receptor (CAR) signaling pathway - cell viability counter screen (AID 1224837); further: nearly all actives have a fitted effect of over 45% in size; further: potency means the concentration at half of the fitted maximal effect
# How it was run: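 CITCO at 50 nM final was added alongside compounds (15 concentrations) to double-stable hCAR/CYP2B6-2.2kb HepG2 cells. Following 23 hr at 37 C, cell viability was quantified by CellTiter-Fluor fluorescence intensity.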
# [8] = qHTS assay to identify small molecule antagonists of the estrogen related receptor signaling pathway with the pleiotropic PPARgamma coactivator (PGC) from Tox21 10K library - cell viability counter screen (AID 1224840; active means well fitted cell-killing curve with a large enough effect in the repeat runs, not every such curve was filed as active; further: nearly all actives have a fitted effect of over 40% in size)
# How it was run: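 Readout: fluorescence intensity from CellTiter-Fluor after 30 min at 37 C/5% CO2. Preceded by 17.5 h treatment of PGC/ERR cells with DMSO-dissolved compounds, added 6 h post-seeding.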
# [9] = qHTS assay to identify small molecule antagonists of the estrogen related receptor signaling pathway with the pleiotropic PPARgamma coactivator (PGC) from Tox21 10K library (AID 1224841; call rule not given here; further: series mostly up to about 92 µM; actives are mostly falling curves and most rising ones were filed inactive; nearly all actives have a fitted effect of over 50% in size)
# How it was run: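 One-Glo luminescence, measured after half an hour at room temperature, quantified reporter output of PGC/ERR cells. These had been plated at 2,000 per well, incubated 6 h, dosed with compounds in DMSO, then kept 18 h at 37 C.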
# [10] = qHTS assay to identify small molecule agonists of the estrogen related receptor signaling pathway with the pleiotropic PPARgamma coactivator (PGC) from Tox21 10K library (AID 1224842); further: nearly all actives have a fitted effect of over 15% in size
# How it was run: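 PGC/ERR reporter cell line, 2,000 cells per well, incubated 6 h at 37 C before 23 nL compound in DMSO was added. After 18 h at 37 C, One-Glo luminescence read following 30 min at room temperature.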
# [11] = qHTS assay to identify small molecule antagonists of the retinoid acid receptor (RAR) signaling pathway - cell viability counter screen (AID 1159551); further: nearly all actives have a fitted effect of over 35% in size
# How it was run: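 In this counter screen, the RARE-luciferase line C3RL4 was exposed for 6 h at 37 C and 5% CO2 to compounds with retinol at 1 uM final. Cellular ATP, read by luminescence, served as the viability measure.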
# [12] = target: Nuclear receptor subfamily 1 group I member 3 (Homo sapiens) (UniProt Q14994); test: qHTS assay to identify small molecule antagonists of the constitutive androstane receptor (CAR) signaling pathway (AID 1224838); further: nearly all actives have a fitted effect of over 40% in size; further: potency means the concentration at half of the fitted maximal effect
# Nuclear receptor subfamily 1 group I member 3 (Homo sapiens), sequence (Q14994 whole entry, looked up): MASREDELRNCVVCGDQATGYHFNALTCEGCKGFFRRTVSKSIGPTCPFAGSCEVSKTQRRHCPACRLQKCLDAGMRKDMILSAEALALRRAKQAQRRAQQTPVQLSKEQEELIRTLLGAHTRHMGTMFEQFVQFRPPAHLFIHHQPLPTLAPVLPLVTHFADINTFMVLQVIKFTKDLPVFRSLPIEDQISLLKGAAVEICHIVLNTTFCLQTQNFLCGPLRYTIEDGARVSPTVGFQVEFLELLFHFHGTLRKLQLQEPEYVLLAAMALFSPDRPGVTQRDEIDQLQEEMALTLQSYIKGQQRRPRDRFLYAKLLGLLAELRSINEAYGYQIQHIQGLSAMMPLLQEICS
# How it was run: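 Inhibition of CITCO-driven (50 nM final) CYP2B6 reporter expression is measured in HepG2 cells stably carrying hCAR. Fifteen compound concentrations are applied for 24 h at 37 C, followed by luciferase luminescence.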
# [13] = target: Nuclear receptor subfamily 1 group I member 3 (Homo sapiens) (UniProt Q14994); test: qHTS assay to identify small molecule agonists of the constitutive androstane receptor (CAR) signaling pathway (AID 1224839); further: series mostly up to about 92 µM; nearly all actives have a fitted effect of over 15% in size
# How it was run: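 HepG2-CYP2B6-hCAR cells, 2500/well, 4 h pre-incubation; compounds 15 conc.; PK11195 0.75 uM final; 24 h, 37 C/5% CO2; ONE-Glo luciferase read.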
SMILES,Potency [1],Potency [2],Potency [3],Potency [4],Potency [5],Potency [6],Potency [7],Potency [8],Potency [9],Potency [10],Potency [11],Potency [12],Potency [13]
CCCCCCOC(=O)C(C)C,inactive,inactive,inactive,inactive,inactive,inactive,inactive,inactive,inactive,inactive,,,
CC[C@H](NC(=O)c1cc(F)ccc1NS(=O)(=O)c1cccc2cccnc12)c1ccccc1,,inactive,inactive,,inactive,inactive,inactive,,,,inactive,,
CCOC(=O)OCC,inactive,,,inactive,inactive,,inactive,inactive,,,,,
CN(C)CCOC1=Cc2ccccc2Sc2ccc(Cl)cc21,,,inactive,inactive,inactive,inactive,inactive,inactive,inactive,,inactive,inactive,inactive
O=C(N[C@@H](c1ccccc1)[C@@H]1CCCCN1)c1cccc(C(F)(F)F)c1Cl,inactive,,,,inactive,,61.1 µM (active),,,inactive,,48.6 µM (active),
C[Si](NC1CCCCC1)(NC1CCCCC1)NC1CCCCC1,,inactive,inactive,inactive,inactive,inactive,inactive,inactive,,,inactive,,
CC1CC(O)CC(C)(C)C1 (configuration not stated),,inactive,inactive,inactive,inactive,inactive,inactive,inactive,inactive,,inactive,inactive,inactive
O=C(CCCN1CCN(c2ccc(F)cc2)CC1)NC1c2ccccc2CSc2ccccc21 (configuration not stated),,,,inactive,inactive,,,inactive,,,inactive,29.8 µM (active),inactive
OCCSc1ccccc1,,,,inactive,,,inactive,inactive,,,inactive,inactive,inactive
CCc1nn(CCCN2CCN(c3cccc(Cl)c3)CC2)c(=O)n1CCOc1ccccc1,,,,29.8 µM (active),inactive,,,inactive,,,inactive,inactive,
